Reference: PubChem BioAssay (NCI)
Values joined by “and” are separate entries in the source; they are usually repeats but may differ in a detail not shown here. Identical values can stand only once. Compounds without any hit were thinned out: in the full panel of roughly 83,000, 20% have a hit.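 Values shown are percent growth following 48 h exposure of cells in 96-well plates to a single concentration of compound; below 10 was considered active.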 Unmarked numbers belong to inactive results. Active and inactive are the calls of the source.

test system: HL-60(TB) leukemia; test: NCI-60 one-dose screen, 48 h (100 = growth as untreated, 0 = no growth, -100 = all killed); conditions: 10 µM unless noted

Row | Compound | growth
1 | O=C(/C=C/c1ccc(Cl)cc1)c1cccc(Nc2nc(Nc3ccccc3)nc(Nc3ccccc3)n2)c1 | 95.9%
2 | Br/C(=N\Nc1nn[nH]n1)c1ccccc1 | 103%
3 | CCCCCCCC(=O)SCC/C=C/[C@@H]1CC(=O)NCc2cccc(n2)C2=N[C@@](C)(CS2)C(=O)N[C@@H](C(C)C)C(=O)O1 | 19.9%
4 | O[C@@H]1Cc2ccc3ccccc3c2N[C@H](c2ccoc2)C1 | 105%
5 | NN1C(=O)CSC1=S | 126%
6 | CC1=C(C#N)C(C)(C)C(C#N)=C(C)N1 | 98.6%
7 | O=C(CN1C(=O)CCC1=O)Nc1ncc(Cc2ccc(F)cc2)s1 | 98.2%
8 | N#CC(C#N)=C/C=C/c1cccc([N+](=O)[O-])c1 | -10.5% (active) and -9.74% (active)
9 | CCCCNCCC(O)c1cc2ccc(C(F)(F)F)cc2c2cc(C(F)(F)F)ccc12 (centres undefined) | -62.1% (active)
10 | Cc1c(-c2nc3ccc(F)cc3c(=O)[nH]2)c2ccccc2n1C | 4.98% (active)
11 | CCN(C(=O)N1CCN(c2cc3c(cc2F)c(=O)c(C(=O)O)cn3C2CC2)CC1)c1nc(-c2ccc(Cl)cc2)cs1 | -27.1% (active)
12 | N=C(N)c1ccc(-c2ccc(-c3cc(F)cc(F)c3)o2)nc1 | 97.7%
13 | O=C(O)c1ccc(-n2cc(/C=N/Nc3ccc(F)cc3)c(-c3cc4ccccc4oc3=O)n2)cc1 | 6.08% (active)
14 | CC1(c2ccccc2O)NN=C(/N=C/c2cccc([N+](=O)[O-])c2)N1C(Cc1c[nH]c2ccccc12)C(=O)O (centres undefined) | 120%
